From the supplement of paper PMC10338343
± gives the standard deviation.

Test system: MILI (PIWIL2) piRISC loaded with piRNA #1 (26 nt)
Assay: pre-steady-state target cleavage rate (min^-1); guide: piRNA #1 5'p-UGAGGUAGUAGGUUGUAUAGUAUCCA; MIWI and MILI are mouse PIWI proteins and EfPiwi is from a freshwater sponge; tags in brackets are library labels; higher = faster piRNA-guided slicing of the target
Settings: auxiliary factor: 500 nM mouse GTSF1
Method in brief: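 Cleave-'n-Seq used a transcribed, DNA-blocked target RNA library at 0.1 nM and active affinity-purified piRISC with one synthetic guide at 1 nM, with or without 500 nM GTSF1 partner protein, in HEPES–potassium acetate buffer at 33 °C for 0–8 or 0–960 min. Uncleaved targets were sequenced and normalised to depth and to weakly complementary targets, and three trials were pooled with k3 capped at 0.0001 min^-1. The pre-steady-state cleavage rate was estimated by a burst-and-steady-state fit.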

Sequence	pre-steady-state target cleavage rate
GGAGACCUUACUAUUGUACCUACUACCUCA	0.0232 ± 0.0049
GGAGACCUUACUAAACAACCUUCUACCUCA	0.00652 ± 0.0027
GGAGACCUUUCUAUACAACCUACUACCACA	0.152 ± 0.018
GGAGACGAUACUAUACAUGGUACUACCUCA	0.00601 ± 0.0019
GGAGACCUAUGAUUACAACCUACUACCUCC [g2:g17:cont:t1C]	0.00979 ± 0.0034
GGAGACCUAUCUAGACAACCUACUACCUCA	0.103 ± 0.016
GGAGAGGAUACUAUACUUGCUACUACCUCA	0.0407 ± 0.0049
GGAGACCUAUCUAUACAACGUACUACCUGA	0.00689 ± 0.0021
GGAGAGGAUACUAUUCAAGCUACUACCUCA	0.131 ± 0.014
GGAGACCUAUGUAUACAAGGAACUACCUCA	0.00296 ± 0.0028
GGAGACCUUACAUAUACAACCUACUACCUCA	0.0595 ± 0.012
GGAGACCUAUCUAAACUACCUACUACCUCA	0.051 ± 0.012
GGAGACCUUACUAAACAACCUACUAGCUCA	0.139 ± 0.018
GGAGACCUAUCUAUACAACCUAGCUACCUCA	0.0218 ± 0.0062
GGAGACCUAUCUAUAGAAGCUACUACCUCA	0.143 ± 0.019
GGAGACCUAUGAUUCACAACCUACUACCUCA	0.00321 ± 0.0032
GGAGACCUAUCUAUACAAGCUACUUCCUCA	0.164 ± 0.015
